The campaign covered roughly 330,000 compounds. About 5,800 (1.8%) were called active. Cut-off read from the data, not from the text of the source: active = inhibition mostly above about 38% (no sharp cut-off); inactive = mostly below about 40%. What follows is part of a selection rich in actives, with near analogues and random picks from the rest.
Molecular target: Orexin/Hypocretin receptor type 1 (Homo sapiens) (UniProt O43613)
Assay: antagonists of human orexin 1 receptor (OX1R) (AID 485270);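 note: 0% = agonist challenge alone and 100% = reference antagonist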
Settings: OX1R-expressing cells, FRET antagonist read-out; at 6.6 µM; active compounds read high

Chain of Orexin/Hypocretin receptor type 1 (Homo sapiens) (O43613 whole entry, looked up): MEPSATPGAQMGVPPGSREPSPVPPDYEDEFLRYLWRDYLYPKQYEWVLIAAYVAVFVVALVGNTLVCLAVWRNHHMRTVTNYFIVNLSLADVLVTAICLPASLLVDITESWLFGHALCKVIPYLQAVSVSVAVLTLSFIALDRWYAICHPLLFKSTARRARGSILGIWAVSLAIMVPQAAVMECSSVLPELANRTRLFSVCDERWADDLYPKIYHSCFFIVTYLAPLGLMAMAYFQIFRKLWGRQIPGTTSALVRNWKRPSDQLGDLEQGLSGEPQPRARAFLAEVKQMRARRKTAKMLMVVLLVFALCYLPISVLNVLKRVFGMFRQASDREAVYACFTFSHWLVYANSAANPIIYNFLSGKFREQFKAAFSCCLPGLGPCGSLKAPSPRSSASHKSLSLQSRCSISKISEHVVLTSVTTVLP

SMILES | inhibition
C=CC1=C(C(=O)O)N2C(=O)[C@@H](NC(=O)/C(=N\OCC(=O)O)c3csc(N)n3)[C@H]2SC1 | 9.76% (inactive)
COc1ccc2oc(=O)c(C(=O)N3CCCC3)cc2c1 | 0.49% (inactive)
Cc1onc(-c2ccccc2Cl)c1C(=O)OCC(=O)c1ccccc1 | 21.4% (inactive)
O=C(COC(=O)/C=C/c1ccc(Br)o1)Nc1cccc(S(=O)(=O)N2CCOCC2)c1 | 4.21% (inactive)
O=C(O)CCC(=O)Nc1nc2ccc([N+](=O)[O-])cc2s1 | 78.8% (active)
COc1ccccc1NS(=O)(=O)c1ccc(C)c(C(=O)NNC(=O)c2csc(N3CCOCC3)n2)c1 | 2.72% (inactive)
CSc1ncccc1C(=O)Nc1cccc(S(=O)(=O)N2CCOCC2)c1 | 9.4% (inactive)
Cc1ccc(C(=O)N/C(=C/c2ccc(-c3cccc([N+](=O)[O-])c3)o2)C(=O)NCCCN(C)C)cc1 | 63.9% (active)
Cc1cc(N2CCCC2)ccc1NC(=O)COc1ccc(Cl)cc1 | 8.39% (inactive)
N#CCCN(C(=O)COC(=O)c1ccc2c(c1)OCCO2)c1ccccc1 | 11% (inactive)
Cc1ccc(C(=O)Nc2nnc(C3=COCCO3)o2)cc1C | 9.95% (inactive)
O=C(Cc1ccc(Cl)c(Cl)c1)Nc1ccc(SC(F)F)cc1 | 17.7% (inactive)
CCOC(=O)C1CCN(CC(=O)Nc2ccc(OC)c(S(=O)(=O)N3CCCCC3)c2)CC1 | 7.12% (inactive)
CN(Cc1ccccc1)C(=O)COC(=O)/C=C/c1ccc2c(c1)OCO2 | 4.7% (inactive)
COc1ccc(S(=O)(=O)N2CCCCCC2)cc1NC(=O)Cc1ccc(OC)c(OC)c1 | 8.64% (inactive)
COc1ccc(-c2csc(-c3cccs3)n2)cc1OC | 11.9% (inactive)
O=S(=O)(Nc1ncnc2sccc12)c1cccc(F)c1 | 3.31% (inactive)
Cc1ccc(C)c(-c2nnc(NC(=O)CS(=O)(=O)c3ccccc3)o2)c1 | 12.7% (inactive)
O=C(COC(=O)COc1cccc(F)c1)NCC1CCCCC1 | 4.71% (inactive)
COc1ccccc1NC(=O)CN(c1ccccc1OC)S(=O)(=O)c1ccccc1 | 75.8% (active)
CCN1/C(=C\c2ccc3ccccc3[n+]2CC)Sc2cc(C)ccc21 | 69.9% (active)
COC(=O)CNC(=O)c1ccc2c(c1)S(=O)(=O)c1ccccc1C2=O | 172% (active)
Cc1ccc(-c2c(C)n([O-])c3c([n+]2=O)CCC3)cc1 | 22.7% (inactive)
Cc1onc(NC(=O)c2ccc([N+](=O)[O-])o2)c1Br | 33.4% (inactive)
CCOc1ccccc1NC(=O)c1cccnc1 | 13% (inactive)
O=C(Nc1sc2c(c1-c1nc3ccccc3[nH]1)CCCC2)C1CC1 | 46.5% (active)
O=C(COC(=O)c1cccnc1Cl)NC(=O)NC1CCCCC1 | 0.57% (inactive)
O=C(CCNC(=O)c1ccccc1)Nc1nc2ccccc2s1 | 7.04% (inactive)

SMILES | inhibition
O=C1CCC/C=C/C[C@@H](CC(=O)N(CCO)Cc2ccccc2)C(=O)NC[C@H](c2ccccc2)O1 | 2.58% (inactive)
COc1cccc(NC(=O)CN(C)C(=O)c2cc(C3CC3)nn2-c2ccccc2)c1 | 14% (inactive)
COc1ccc(CCNC(=O)c2cc3sccc3n2C)cc1OC | 20.4% (inactive)
CC1O[C@H](OC2C(COC3OC(CO)C(O)[C@H](O)C3O)OC(OC3CC[C@]4(C)C(CC[C@@]5(C)[C@@H]4C=C[C@]46OC[C@@]7(CCC(C)(C)C[C@H]74)C(O)C[C@@]56C)C3(C)C)C(O)C2O)C(O)C(O)C1O (stereo not given in full) | 0.25% (inactive)
COc1ccc(-c2cc(C(=O)N(C)Cc3ccc(OC)c(OC)c3OC)c3ccccc3n2)cc1OC | 39.4% (inactive)
COc1ccccc1-c1nnc(NC(=O)c2ccc3ncsc3c2)o1 | 8.4% (inactive)
C/C(N)=C(/C#N)C(=O)COC(=O)c1cc(-c2ccccc2)nc2ccc(Br)cc12 | 8.99% (inactive)
C[C@@H]1CN([C@@H](C)CO)C(=O)c2cccc(NS(=O)(=O)c3ccc(F)cc3)c2O[C@H]1CN(C)C(=O)NC1CCCCC1 | 11.9% (inactive)
O=C1N[C@@H](c2ccccc2)COC(=O)[C@H](Cc2ccc(F)cc2)C/C=C\C[C@@H]1CC(=O)N(CCO)Cc1ccccc1 | 13.5% (inactive)
Cc1nn(-c2ccccc2)nc1C(=O)OCC(=O)N1CCCCC1C (stereo not given) | 8.79% (inactive)
O=C(c1ccco1)N1CCN(C(=O)C2CCCN(S(=O)(=O)c3cccc4nsnc34)C2)CC1 (stereo not given) | 59.8% (active)
O=C(Nc1nnc(-c2ccccc2)o1)c1cccc(S(=O)(=O)N2CCOCC2)c1 | 13.1% (inactive)
COc1ccc2oc(=O)c(C(=O)NCc3ccccn3)cc2c1 | 95.3% (active)
Cc1nc(N2CCOCC2)nc2c1CCCC2 | 5.29% (inactive)
O=C(OC1CCOC1=O)c1ccc(-c2nc3ccccc3s2)s1 (stereo not given) | 119% (active)
c1csc(-c2cn3c(n2)SCC3)c1 | 2.55% (inactive)
Cc1n[nH]c(=O)c2c(NC(=O)COC(=O)c3ncc(Cl)c(Cl)c3Cl)oc(C)c12 | 52.6% (active)
COc1ccccc1NC(=O)C1CCCN1S(=O)(=O)c1ccc(Cl)cc1 (stereo not given) | 62.4% (active)
COc1cc(Cl)c(C)cc1NC(=O)CSc1nnc(-c2cccnc2)n1Cc1ccco1 | 15.5% (inactive)
CCOC(=O)C1=CN(Cc2ccc(Br)cc2)S(=O)(=O)NC1C (stereo not given) | 8.5% (inactive)
CC1Cc2ccccc2N1S(=O)(=O)c1cccc(C(=O)OCC(=O)N2CCOCC2)c1 (stereo not given) | 7.49% (inactive)
CC(NC(=O)COC(=O)c1ccc2ccccc2n1)c1ccccc1 (stereo not given) | 15.5% (inactive)
Cc1sc(NC(=O)c2ccc3ncsc3c2)c(C(N)=O)c1C | 43.8% (active)
COc1cc(C(=S)N2CCOCC2)cc(OC)c1OC(=O)c1ccc([N+](=O)[O-])cc1[N+](=O)[O-] | 113% (active)
COC(=O)[C@]1(Cc2ccccc2)N[C@H](CN(C)S(=O)(=O)c2ccc(OC(F)(F)F)cc2)[C@@H]2C(=O)N(C)C(=O)[C@@H]21 | 5.12% (inactive)
C=C(C)C(=O)Nc1cccc(C(C)=O)c1 | 8.59% (inactive)
CCOC(=O)[C@H]1[C@H]2COc3cc(OC)ccc3[C@@H]2N2C(=O)CN(Cc3ccc(Cl)cc3)C(=O)[C@@]12C | 7.39% (inactive)

From PubChem BioAssay AID485270 (The Scripps Research Institute Molecular Screening Center, 2010)
